We go through 13 molecules from PubChem BioAssay.

For part of these data: Results with a measured potency or affinity are listed apart. Active and inactive are the calls of the source.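 Rule for the calls, unless noted: active = dose curve with midpoint inside tested range, moderate steepness, plateau gap beyond fit error, low compound glow and bead-link interference; inactive = the rest.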

Assay [1] addresses Cell division control protein 42 homolog (Homo sapiens) (UniProt P60953). As to the kind of experiment: activated mutant Cdc42 GTP-binding inhibitors, dose response, biochemical, multiplex bead flow cytometry, Bodipy-FL-GTP (AID 1333;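 active = fitted half-maximal concentration within the tested dose range, moderate curve steepness, a statistically real signal drop, and little compound fluorescence or tag-binding interference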). (In general: In flow cytometry, cells or beads pass a laser one at a time.)
For assay [2] the target is unchanged. In words: wildtype Cdc42 GTP-binding inhibitors, dose response, biochemical, multiplex bead flow cytometry, Bodipy-FL-GTP (AID 1334;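 active = fitted half-maximal concentration within the tested range, moderate curve steepness, significant signal drop, and little compound fluorescence or bead-linkage interference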). The following applies: bead-based flow cytometry, Bodipy-FL-GTP binding to GST-Cdc42; at 100 µM (top of the series) unless noted.
In assay [3] the target is GTPase HRas (Homo sapiens) (UniProt P01112). In words: inhibitors of GTP binding to wildtype Ras, dose response, biochemical, multiplex bead flow cytometry (AID 1335;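 active = fitted half-maximal concentration within 10 nM to 100 µM, steepness 0.5 to 2, significant signal drop, low assay interference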). The settings on record: bead-based flow cytometry, Bodipy-GTP binding to GST-Ras; at 100 µM (top of the series) unless noted.
The subject of assay [4] is Ras-related protein Rab-7a (dog), GTP binding. As to the kind of experiment: Rab7 GTP binding inhibitors, potency, dose response, biochemical, wildtype, multiplex bead flow cytometry (AID 1336; call rule not given here).
The target in assay [5] is Ras-related C3 botulinum toxin substrate 1 (Homo sapiens) (UniProt P63000). In words: wildtype Rac1 GTP binding inhibitors, dose response, biochemical, multiplex bead flow cytometry (AID 1340). The following applies: GST-Rac1 beads, Bodipy-FL-GTP binding; at 100 µM (top of the series) unless noted.
Assay [6] has as its target GTPase HRas (Homo sapiens) (UniProt P01112). In words: activated Ras mutant GTP binding inhibitors, dose response, biochemical, multiplex bead flow cytometry (AID 1341;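 active = dose-response curve with midpoint inside the tested range, moderate steepness, significant amplitude and little compound fluorescence or bead-attachment interference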;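 note: GST-tagged constitutively activated Ras mutant immobilized on beads and multiplexed with other GTPases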).

Chain of GTPase HRas (Homo sapiens) (P01112 whole entry, looked up): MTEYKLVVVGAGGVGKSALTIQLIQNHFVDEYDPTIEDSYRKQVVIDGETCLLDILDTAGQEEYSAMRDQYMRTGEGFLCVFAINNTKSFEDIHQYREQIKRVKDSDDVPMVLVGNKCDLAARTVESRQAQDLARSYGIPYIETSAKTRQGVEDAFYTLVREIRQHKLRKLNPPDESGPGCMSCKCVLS
Chain of Cell division control protein 42 homolog (Homo sapiens) (P60953 whole entry, looked up): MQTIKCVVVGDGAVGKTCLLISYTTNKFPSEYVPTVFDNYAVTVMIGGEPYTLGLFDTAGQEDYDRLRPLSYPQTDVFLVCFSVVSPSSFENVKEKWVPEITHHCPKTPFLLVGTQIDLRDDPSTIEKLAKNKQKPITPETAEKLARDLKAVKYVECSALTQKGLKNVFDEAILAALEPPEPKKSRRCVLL

Consider `Oc1ccc(NC(=S)N=Nc2c(O)[nH]c3ccc(Br)cc23)cc1`, for which the call in assay [1], in assay [4] and in assay [6] was inactive. Moreover, the fluorescence, percent of control (lower = inhibition) in assay [2] came to 33.1%. This molecule returned a GTP binding, percent of control in assay [3] of 78.4%. Besides, the GTP binding signal, raw median fluorescence (lower = inhibition) (MCF (arbitrary fluorescence units)) in assay [5] amounted to 200.
For the molecule `Cc1cc(OCCSc2nc3ccccc3n2CC(=O)O)ccc1Cl`, the call in assay [1], in assay [4] and in assay [6] was inactive. Besides, the fluorescence, percent of control (lower = inhibition) in assay [2] was 58.4%. For the same molecule, the GTP binding, percent of control in assay [3] is 85.5%. In addition, the GTP binding signal, raw median fluorescence (lower = inhibition) (MCF (arbitrary fluorescence units)) in assay [5] was 29.6.
As for `COc1ccc(O)c(-c2cc(C(F)(F)C(F)F)nc(-c3ccccc3)n2)c1`, the outcome in assay [1], in assay [4] and in assay [6] was inactive. Also, the fluorescence, percent of control (lower = inhibition) in assay [2] was determined as 106%. The molecule further returned a GTP binding, percent of control in assay [3] of 177%. This molecule gave a GTP binding signal, raw median fluorescence (lower = inhibition) (MCF (arbitrary fluorescence units)) in assay [5] of 183.
As for `OCC(CO)(CO)NCc1ccc(-c2ccccc2)cc1`, the outcome in assay [1], in assay [4] and in assay [6] was inactive. For the same molecule, the fluorescence, percent of control (lower = inhibition) in assay [2] worked out at 49.9%. Besides, in assay [3], the GTP binding, percent of control is 65.6%. Also, in assay [5], the GTP binding signal, raw median fluorescence (lower = inhibition) (MCF (arbitrary fluorescence units)) worked out at 214.
Take `O=C(NCc1ccc(F)cc1)C(c1ccccc1)N(CC1CCCO1)C(=O)Cn1nnc2ccccc21` (stereo not drawn): the result in assay [1], in assay [4] and in assay [6] was inactive. Besides, the fluorescence, percent of control (lower = inhibition) in assay [2] was 53.6%. The GTP binding, percent of control in assay [3] worked out at 70.1%. Moreover, in assay [5], the GTP binding signal, raw median fluorescence (lower = inhibition) (MCF (arbitrary fluorescence units)) worked out at 0.
Turning to `COc1cc2nc(=S)n(CCCN3CCOCC3)c(N)c2cc1OC`, the outcome in assay [1], in assay [4] and in assay [6] was inactive. In addition, the fluorescence, percent of control (lower = inhibition) in assay [2] was 38.1%. The GTP binding, percent of control in assay [3] stood at 79.4%. Besides, the GTP binding signal, raw median fluorescence (lower = inhibition) (MCF (arbitrary fluorescence units)) in assay [5] was 151.
Regarding `CCOc1cc(/C=N/NC(=O)c2cc(-c3cccnc3)nc3ccccc23)ccc1O`, the molecule was called inactive in assay [1], in assay [4] and in assay [6]. In addition, the fluorescence, percent of control (lower = inhibition) in assay [2] stood at 33.8%. In addition, in assay [3], the GTP binding, percent of control was determined as 80.2%. For the same molecule, the GTP binding signal, raw median fluorescence (lower = inhibition) (MCF (arbitrary fluorescence units)) in assay [5] stood at 188.
`O=C(O)c1ccc(CNCc2cccc(Cl)c2)s1`: the molecule was classed as inactive in assay [1], in assay [4] and in assay [6]. Also, the fluorescence, percent of control (lower = inhibition) in assay [2] is 61.3%. Further, the GTP binding, percent of control in assay [3] is 85.1%. Also, in assay [5], the GTP binding signal, raw median fluorescence (lower = inhibition) (MCF (arbitrary fluorescence units)) came out at 32.6.
`C=CC#CC[N+]1(CC#Cc2ccccc2)CCOCC1`: the molecule was classed as inactive in assay [1], in assay [4] and in assay [6]. Besides, the fluorescence, percent of control (lower = inhibition) in assay [2] was 97.9%. The molecule also came in with a GTP binding, percent of control in assay [3] of 95.4%. Besides, in assay [5], the GTP binding signal, raw median fluorescence (lower = inhibition) (MCF (arbitrary fluorescence units)) was 537.
`Cc1ccc(C)c(N2CCN(C(=O)CN(C)S(=O)(=O)c3ccc4c(c3)CCC(=O)N4)CC2)c1`: the outcome in assay [1], in assay [4] and in assay [6] was inactive. Also, the fluorescence, percent of control (lower = inhibition) in assay [2] was 41.8%. For the same molecule, the GTP binding, percent of control in assay [3] was determined as 65.9%. The molecule further displayed a GTP binding signal, raw median fluorescence (lower = inhibition) (MCF (arbitrary fluorescence units)) in assay [5] of 156.
In the case of `Cc1cccc(/C=N/N(CCO)C2=NS(=O)(=O)c3ccccc32)c1`, the call in assay [1], in assay [4] and in assay [6] was inactive. The fluorescence, percent of control (lower = inhibition) in assay [2] was found to be 28.3%. Besides, in assay [3], the GTP binding, percent of control is 67.6%. The GTP binding signal, raw median fluorescence (lower = inhibition) (MCF (arbitrary fluorescence units)) in assay [5] worked out at 139.
`COc1ccc(CNCc2sc(C(=O)O)cc2C)cc1OC`: the outcome in assay [1], in assay [4] and in assay [6] was inactive. The fluorescence, percent of control (lower = inhibition) in assay [2] turned out to be 59.2%. Moreover, in assay [3], the GTP binding, percent of control amounted to 78.1%. Also, in assay [5], the GTP binding signal, raw median fluorescence (lower = inhibition) (MCF (arbitrary fluorescence units)) came to 32.2.
As for `CCC(OC(=O)c1cc2sccc2n1C)C(=O)NCc1ccco1` (stereo not drawn), the call in assay [1], in assay [4] and in assay [6] was inactive. For the same molecule, the fluorescence, percent of control (lower = inhibition) in assay [2] was found to be 54.2%. The GTP binding, percent of control in assay [3] stood at 63%. Further, in assay [5], the GTP binding signal, raw median fluorescence (lower = inhibition) (MCF (arbitrary fluorescence units)) stood at 212.
